Drawing on paper PMC7862700, “An all-to-all approach to the identification of sequence-specific readers for epigenetic DNA modifications on cytosine”, this text covers binding signal for one sequence.

What all share (assay): DAPPL (digital affinity profiling via proximity ligation, sequencing); 10 mM Tris-HCl pH 7.5, 50 mM NaCl, 1 mM DTT, 4% glycerol, room temperature, 30 min; GST-TFs on glutathione beads, 16-mer random dsDNA library, 0.1% formaldehyde crosslink after washing; high values mean tight binding
What all share (conditions): protein: recombinant; tags: N-terminal GST; dsDNA, one strand shown

The target of assay [1] is T1, ELK1 (Homo sapiens, UniProt P19419 1-428).
T1 sequence: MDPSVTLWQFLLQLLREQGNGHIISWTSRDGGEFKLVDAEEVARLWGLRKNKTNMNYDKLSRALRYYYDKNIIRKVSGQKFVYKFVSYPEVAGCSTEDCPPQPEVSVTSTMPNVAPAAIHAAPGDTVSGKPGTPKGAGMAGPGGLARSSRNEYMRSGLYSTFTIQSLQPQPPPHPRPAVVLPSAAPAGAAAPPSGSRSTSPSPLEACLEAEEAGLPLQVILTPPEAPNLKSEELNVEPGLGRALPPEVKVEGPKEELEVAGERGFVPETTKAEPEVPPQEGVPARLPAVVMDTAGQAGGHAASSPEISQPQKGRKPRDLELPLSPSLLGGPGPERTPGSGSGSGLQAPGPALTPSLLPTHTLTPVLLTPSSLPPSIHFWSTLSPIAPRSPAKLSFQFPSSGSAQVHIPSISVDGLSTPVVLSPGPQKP
A digest of the protocol:
(§1)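 A tag-only sample was pooled with DNA-barcoded human transcription factors that had been expressed in yeast as GST fusions and captured on glutathione beads. The pools were incubated for 30 min at room temperature with 200 nmole of a random double-stranded 16-mer DNA library in Tris/NaCl/DTT/glycerol buffer, then washed, crosslinked with 0.1% formaldehyde, proximity-ligated (BsaI/T4 ligase, 1 h, 37 °C), PCR-amplified and sequenced on an Illumina NextSeq500. Binding signal is each hexamer's read frequency for a factor divided by its frequency for the tag-only sample.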

Assay [2] has as its target ELF1 (Homo sapiens, UniProt P32519 1-619). A digest of the protocol:
as §1

Assay [3] addresses SPIB (Homo sapiens, UniProt Q01892 1-262). A digest of the protocol:
as §1

In assay [4] the target is T2, ELK3 (Homo sapiens, UniProt P41970 1-407).
T2 sequence: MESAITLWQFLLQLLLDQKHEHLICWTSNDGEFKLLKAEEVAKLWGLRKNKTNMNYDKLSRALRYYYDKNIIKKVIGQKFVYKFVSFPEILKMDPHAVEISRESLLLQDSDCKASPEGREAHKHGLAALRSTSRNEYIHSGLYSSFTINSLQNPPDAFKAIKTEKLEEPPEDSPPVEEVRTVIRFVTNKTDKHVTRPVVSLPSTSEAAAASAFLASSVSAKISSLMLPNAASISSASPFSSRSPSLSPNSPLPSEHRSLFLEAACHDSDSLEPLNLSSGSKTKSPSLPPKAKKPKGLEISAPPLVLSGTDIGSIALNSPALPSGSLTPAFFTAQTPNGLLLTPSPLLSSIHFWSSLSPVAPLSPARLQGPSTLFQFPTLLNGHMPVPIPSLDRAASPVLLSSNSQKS
An outline of the steps: as §1

The target of assay [5] is T3, SPIC (Homo sapiens, UniProt Q8N5J4 1-248).
T3 sequence: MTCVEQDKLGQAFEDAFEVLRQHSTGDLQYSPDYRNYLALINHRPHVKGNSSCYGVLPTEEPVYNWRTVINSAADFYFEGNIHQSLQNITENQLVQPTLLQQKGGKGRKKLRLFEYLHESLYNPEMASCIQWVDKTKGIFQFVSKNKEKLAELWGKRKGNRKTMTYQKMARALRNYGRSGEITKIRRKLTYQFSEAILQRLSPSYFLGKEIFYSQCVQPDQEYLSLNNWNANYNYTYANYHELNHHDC
A digest of the protocol: as §1

In assay [6] the target is ELF4 (Homo sapiens, UniProt Q99607 1-663). An outline of the steps: as §1
Sequence of ELF4 (Q99607 whole entry): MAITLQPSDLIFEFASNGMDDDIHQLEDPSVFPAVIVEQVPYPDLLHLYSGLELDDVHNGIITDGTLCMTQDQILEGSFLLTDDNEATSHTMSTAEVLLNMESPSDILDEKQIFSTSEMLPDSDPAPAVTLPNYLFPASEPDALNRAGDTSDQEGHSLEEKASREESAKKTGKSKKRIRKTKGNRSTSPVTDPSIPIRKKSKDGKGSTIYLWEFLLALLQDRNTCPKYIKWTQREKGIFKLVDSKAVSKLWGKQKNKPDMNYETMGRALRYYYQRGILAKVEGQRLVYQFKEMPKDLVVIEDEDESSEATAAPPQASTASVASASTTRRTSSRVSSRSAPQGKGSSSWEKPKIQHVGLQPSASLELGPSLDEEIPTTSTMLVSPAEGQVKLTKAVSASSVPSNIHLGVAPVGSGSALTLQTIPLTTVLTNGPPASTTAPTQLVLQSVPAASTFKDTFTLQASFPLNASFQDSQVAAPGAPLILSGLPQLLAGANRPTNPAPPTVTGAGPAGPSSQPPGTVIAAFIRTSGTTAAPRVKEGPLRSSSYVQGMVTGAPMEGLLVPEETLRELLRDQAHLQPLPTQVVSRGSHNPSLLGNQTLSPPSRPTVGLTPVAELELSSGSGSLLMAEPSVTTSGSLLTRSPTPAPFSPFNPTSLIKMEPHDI
The target in assay [7] is T4, ELK4 (Homo sapiens, UniProt P28324-2 1-405).
T4 sequence: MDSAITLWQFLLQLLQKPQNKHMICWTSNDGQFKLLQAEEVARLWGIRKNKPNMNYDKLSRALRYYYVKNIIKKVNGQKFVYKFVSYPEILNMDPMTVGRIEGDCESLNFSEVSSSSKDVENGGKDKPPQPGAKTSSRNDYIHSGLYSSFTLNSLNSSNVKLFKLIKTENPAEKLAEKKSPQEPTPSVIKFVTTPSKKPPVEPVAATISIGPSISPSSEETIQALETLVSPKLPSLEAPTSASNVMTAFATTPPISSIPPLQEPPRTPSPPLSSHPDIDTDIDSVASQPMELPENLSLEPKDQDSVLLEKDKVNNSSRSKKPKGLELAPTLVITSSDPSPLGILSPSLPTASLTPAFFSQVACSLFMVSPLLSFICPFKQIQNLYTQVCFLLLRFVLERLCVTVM
An outline of the steps: as §1

Assay [8] concerns the target T5, ELF3 (Homo sapiens, UniProt P78545 1-371).
T5 sequence: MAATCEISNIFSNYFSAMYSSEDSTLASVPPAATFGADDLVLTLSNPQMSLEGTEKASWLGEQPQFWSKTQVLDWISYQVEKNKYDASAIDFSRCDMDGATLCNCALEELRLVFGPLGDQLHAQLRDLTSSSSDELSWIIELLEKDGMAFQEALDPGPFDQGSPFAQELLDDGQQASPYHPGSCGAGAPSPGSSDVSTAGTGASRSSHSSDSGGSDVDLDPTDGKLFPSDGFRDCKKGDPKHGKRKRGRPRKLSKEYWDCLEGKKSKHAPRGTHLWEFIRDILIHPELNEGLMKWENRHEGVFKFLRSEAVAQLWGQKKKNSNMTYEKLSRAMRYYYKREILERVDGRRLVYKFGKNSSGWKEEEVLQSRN
An outline of the steps: as §1

For assay [9], the target named is T6, ERF (Homo sapiens, UniProt P50548 1-548).
T6 sequence: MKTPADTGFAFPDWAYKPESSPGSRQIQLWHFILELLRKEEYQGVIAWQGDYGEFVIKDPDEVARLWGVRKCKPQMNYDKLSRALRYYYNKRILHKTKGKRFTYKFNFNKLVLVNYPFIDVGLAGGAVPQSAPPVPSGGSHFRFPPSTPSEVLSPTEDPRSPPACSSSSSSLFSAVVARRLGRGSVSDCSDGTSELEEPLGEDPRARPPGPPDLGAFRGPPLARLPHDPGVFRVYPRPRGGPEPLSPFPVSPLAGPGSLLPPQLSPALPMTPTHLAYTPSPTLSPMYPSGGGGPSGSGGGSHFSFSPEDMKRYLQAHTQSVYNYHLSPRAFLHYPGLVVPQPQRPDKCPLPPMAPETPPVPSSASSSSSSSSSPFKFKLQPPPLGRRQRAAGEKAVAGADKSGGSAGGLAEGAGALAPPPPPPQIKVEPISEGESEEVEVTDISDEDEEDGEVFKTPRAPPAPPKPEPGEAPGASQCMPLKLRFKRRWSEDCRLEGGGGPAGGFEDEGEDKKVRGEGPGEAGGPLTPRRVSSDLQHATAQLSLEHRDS
An outline of the steps: as §1

Assay [10] deals with T7, ETV3L (Homo sapiens, UniProt Q6ZN32 1-361).
T7 sequence: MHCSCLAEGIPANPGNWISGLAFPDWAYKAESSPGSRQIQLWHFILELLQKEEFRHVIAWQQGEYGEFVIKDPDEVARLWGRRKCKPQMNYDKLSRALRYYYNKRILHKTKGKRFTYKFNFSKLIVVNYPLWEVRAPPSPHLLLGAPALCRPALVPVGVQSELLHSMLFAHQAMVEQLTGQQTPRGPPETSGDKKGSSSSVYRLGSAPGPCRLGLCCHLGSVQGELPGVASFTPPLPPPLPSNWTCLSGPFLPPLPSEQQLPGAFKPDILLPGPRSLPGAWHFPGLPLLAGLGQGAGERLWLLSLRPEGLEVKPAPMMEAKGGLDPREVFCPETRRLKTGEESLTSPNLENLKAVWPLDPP
A digest of the protocol:
as §1

In assay [11] the target is T8, ETS2 (Homo sapiens, UniProt P15036 1-469).
T8 sequence: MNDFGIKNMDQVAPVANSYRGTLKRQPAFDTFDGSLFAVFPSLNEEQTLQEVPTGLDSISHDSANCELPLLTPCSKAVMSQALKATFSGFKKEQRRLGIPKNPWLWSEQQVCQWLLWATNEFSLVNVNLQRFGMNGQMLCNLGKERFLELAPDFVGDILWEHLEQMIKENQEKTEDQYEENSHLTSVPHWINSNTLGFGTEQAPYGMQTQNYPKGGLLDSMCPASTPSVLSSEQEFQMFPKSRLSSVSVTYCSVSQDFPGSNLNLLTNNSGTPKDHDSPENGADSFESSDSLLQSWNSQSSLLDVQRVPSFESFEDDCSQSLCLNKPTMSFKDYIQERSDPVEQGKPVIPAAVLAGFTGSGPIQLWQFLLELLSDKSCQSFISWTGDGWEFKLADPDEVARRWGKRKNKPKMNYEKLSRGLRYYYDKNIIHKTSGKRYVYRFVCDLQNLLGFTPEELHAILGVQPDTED
A digest of the protocol: as §1

The target in assay [12] is T9, SPDEF (Homo sapiens, UniProt O95238 1-335).
T9 sequence: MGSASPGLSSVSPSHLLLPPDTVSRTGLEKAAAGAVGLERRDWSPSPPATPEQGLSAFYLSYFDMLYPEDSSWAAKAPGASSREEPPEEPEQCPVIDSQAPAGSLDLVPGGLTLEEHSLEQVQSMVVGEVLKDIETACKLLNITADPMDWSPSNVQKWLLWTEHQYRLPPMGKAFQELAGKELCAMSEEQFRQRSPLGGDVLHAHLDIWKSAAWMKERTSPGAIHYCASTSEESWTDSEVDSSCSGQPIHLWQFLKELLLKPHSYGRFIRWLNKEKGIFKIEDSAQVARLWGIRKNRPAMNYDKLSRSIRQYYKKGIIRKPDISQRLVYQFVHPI
A digest of the protocol: as §1

The target of assay [13] is T10, ETV7 (Homo sapiens, UniProt Q9Y603 1-341).
T10 sequence: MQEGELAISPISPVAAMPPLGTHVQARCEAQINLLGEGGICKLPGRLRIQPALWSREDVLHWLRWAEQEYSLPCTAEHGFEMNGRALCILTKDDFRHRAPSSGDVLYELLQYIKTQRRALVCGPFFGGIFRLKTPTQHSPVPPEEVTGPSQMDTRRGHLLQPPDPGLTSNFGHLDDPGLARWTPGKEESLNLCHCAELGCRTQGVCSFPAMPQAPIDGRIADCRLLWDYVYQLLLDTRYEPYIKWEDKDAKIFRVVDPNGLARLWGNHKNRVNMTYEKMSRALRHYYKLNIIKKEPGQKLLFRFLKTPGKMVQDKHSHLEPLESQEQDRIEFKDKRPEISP
An outline of the steps:
as §1

In assay [14] the target is T11, ETV3 (Homo sapiens, UniProt P41162-2 1-143).
T11 sequence: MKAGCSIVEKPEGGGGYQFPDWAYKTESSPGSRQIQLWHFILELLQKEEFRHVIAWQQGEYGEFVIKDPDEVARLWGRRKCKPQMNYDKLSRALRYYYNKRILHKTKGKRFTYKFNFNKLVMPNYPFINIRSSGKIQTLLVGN
A digest of the protocol: as §1

Sequence of ELF1 (P32519 whole entry): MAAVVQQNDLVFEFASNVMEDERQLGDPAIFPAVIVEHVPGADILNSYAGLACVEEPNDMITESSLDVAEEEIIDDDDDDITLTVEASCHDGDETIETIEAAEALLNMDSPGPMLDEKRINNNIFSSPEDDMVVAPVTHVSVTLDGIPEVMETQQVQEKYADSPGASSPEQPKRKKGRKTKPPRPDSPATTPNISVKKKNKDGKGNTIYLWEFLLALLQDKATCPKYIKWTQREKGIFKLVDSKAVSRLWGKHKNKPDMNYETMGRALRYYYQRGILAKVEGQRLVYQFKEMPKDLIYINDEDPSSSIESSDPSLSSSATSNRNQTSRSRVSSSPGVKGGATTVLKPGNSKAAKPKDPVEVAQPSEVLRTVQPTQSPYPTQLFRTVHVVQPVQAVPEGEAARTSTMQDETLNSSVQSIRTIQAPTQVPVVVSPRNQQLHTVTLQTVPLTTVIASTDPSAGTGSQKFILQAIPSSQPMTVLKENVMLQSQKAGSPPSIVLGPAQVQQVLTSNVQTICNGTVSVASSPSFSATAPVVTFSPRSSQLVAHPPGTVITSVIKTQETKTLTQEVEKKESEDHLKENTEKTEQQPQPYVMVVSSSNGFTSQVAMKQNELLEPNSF
Sequence of SPIB (Q01892 whole entry): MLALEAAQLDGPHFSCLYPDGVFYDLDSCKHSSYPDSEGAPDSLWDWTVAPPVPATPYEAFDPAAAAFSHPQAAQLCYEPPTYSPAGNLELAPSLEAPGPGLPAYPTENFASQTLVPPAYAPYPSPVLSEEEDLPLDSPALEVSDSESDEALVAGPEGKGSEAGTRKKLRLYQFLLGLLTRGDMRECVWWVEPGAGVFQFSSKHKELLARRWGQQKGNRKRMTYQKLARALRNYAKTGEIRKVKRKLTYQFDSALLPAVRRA

GATCTA: the binding signal in assay [1] is 1.12 fold enrichment (6-mer frequency, TF over GST control); in assay [2], 1.03 fold enrichment (6-mer frequency, TF over GST control); in assay [3], 1.06 fold enrichment (6-mer frequency, TF over GST control); in assay [4] it was 1.12 fold enrichment (6-mer frequency, TF over GST control); in assay [5], 1.01 fold enrichment (6-mer frequency, TF over GST control); in [6], 1.04 fold enrichment (6-mer frequency, TF over GST control). For the same sequence, the binding signal in [7] was 1.05 fold enrichment (6-mer frequency, TF over GST control); in assay [8], 1.07 fold enrichment (6-mer frequency, TF over GST control); in assay [9] it was 1.04 fold enrichment (6-mer frequency, TF over GST control); in [10], 1.03 fold enrichment (6-mer frequency, TF over GST control); in assay [11], 1.04 fold enrichment (6-mer frequency, TF over GST control); in [12] it was 1.1 fold enrichment (6-mer frequency, TF over GST control). In addition, the binding signal in [13] is 1.1 fold enrichment (6-mer frequency, TF over GST control); in assay [14], 1.04 fold enrichment (6-mer frequency, TF over GST control).
